Screening results (PubChem BioAssay)
Rows were chosen to be rich in hits. Some 4.2% of all compounds tested hit in one or more screens of this group.
uPA surface inh: inhibitors of cell surface uPA generation | cell surface uPA generation assay, qHTS | Potency, µM (titrated, usually from 38.3 µM), for inactives: top-dose activity change, negative = inhibition, actives largely listed as inhibitors | actives 0.31% (n = 330,000) | AID 540303; active means well fitted inhibition curve with a large enough effect; inconclusive means small, poorly fitted or top-dose-only effect; inactive means no such curve, though single readings can be large or run the other way; tested in mouse RAW 264.7 cells; further: potency means the concentration at half of the fitted maximal effect; on the % scale 0 is the no-effect control and ±100 the full control effect; nearly all actives have a fitted effect of over 55% in size
Sfp inh: inhibitors of Bacillus subtilis Sfp phosphopantetheinyl transferase. Biochemical Sfp PPTase activity, qHTS. Potency, µM, for inactives: largest response in the series, negative = inhibition, hits mostly inhibitors. actives 3.5% (n = 310,000). AID 1490;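 further: the enzyme is Sfp with the accession as filed and its product quenches rhodamine fluorescence; potency means the concentration at half of the fitted maximal effect; 0% = enzyme reaction without inhibitor and -100% = no enzyme wells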
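Compounds were incubated with enzyme (final 15 nM) for 15 min at room temperature before substrate addition started the reaction. Fluorescence at 525 nm excitation, 598 nm emission was recorded immediately and after 30 minutes.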
TCR act: T cell receptor activation | primary human leukocytes, anti-CD3, IL-2 HTRF, 48 h | Potency, µM (top dose mostly 9.22 µM), inactives show at the highest dose activation of IL-2 secretion, most hits filed as activators | 330,000 tested, under 10 active; further: % of control where 0% means no effect
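Primary human leukocytes were stimulated with a-CD3 beads plus compounds for 48 hr without co-stimulation; secreted IL-2 was quantified by HTRF using a-IL-2-K (europium cryptate) and a-IL-2-d2, excited at 320nm with acceptor emission read at 665nm.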
ClpP mod: qHTS Assay for Activators of ClpP; ATP-dependent Clp protease proteolytic subunit (Bacillus subtilis (strain 168)), P80244; purified B. subtilis ClpP, FRET peptide cleavage, 20 min; Potency, µM (doses to about 57.5 µM), for the others: at the highest dose activity change, negative = active; actives 1.9% (n = 340,000); active means well fitted falling curve with a large enough effect; inconclusive means small, poorly fitted or top-dose-only effect; inactive means no such curve, though single readings can be large or run the other way; further: potency means the concentration at half of the fitted maximal effect; the source files actives as falling curves though it sought activators and does not explain the sign; nearly all actives have a fitted effect of over 65% in size
Target sequence (P80244 whole entry, looked up): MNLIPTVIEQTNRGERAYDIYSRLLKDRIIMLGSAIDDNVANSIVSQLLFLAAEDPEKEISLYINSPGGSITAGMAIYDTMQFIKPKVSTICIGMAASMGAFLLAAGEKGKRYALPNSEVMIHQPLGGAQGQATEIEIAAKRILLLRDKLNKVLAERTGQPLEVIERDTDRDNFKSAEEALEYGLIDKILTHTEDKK
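FRET quenching reversal measured ClpP activation: 10 microg/mL B. subtilis ClpP at pH 8 with the FRET-FV decapeptide, read at 430 nm after 320 nm excitation. The 20-min minus 0-min signal was scaled between DMSO/no-enzyme wells and ADEP (5.8 microM final).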
Active calls of the source: *; ! = not confirmed by another sample; [ ] = another dose, or the depositor's remark. Unless noted, the call rests on the fitted dose curve; in most records, active means well fitted curve in the direction sought with a large enough effect; inconclusive means small, poorly fitted or top-dose-only effect, or another doubt; inactive means no such curve, though single readings can be large; an effect the other way counts as inactive or inconclusive.

For COc1cc(/C=N/NC(=O)c2nonc2C)ccc1O the results were uPA surface inh 3%, Sfp inh 13% and TCR act 3%.
`COc1cc2cc(CN(CCO)C(=O)c3cccs3)c(=O)[nH]c2cc1OC` gave Sfp inh 13% and ClpP mod 32µM*.
O=C(C1COc2ccccc2O1)N1CCN(c2ccccc2)CC1 (centres undefined) was read as uPA surface inh -1%, Sfp inh 8%, TCR act 3% and ClpP mod -3%.
For Cc1ccc2cc3c(N)c(C(=O)Nc4c(C)[nH]c(=O)[nH]c4=O)sc3nc2c1 the results were uPA surface inh 1%, Sfp inh -6%, TCR act -4%[46.1 µM] and ClpP mod 16µM*.
`CCN1CCN(Cc2ccc(NC(=O)c3cc(NC(=O)C(=O)c4c[nH]c5ccccc45)cc(OC)c3)cc2C(F)(F)F)CC1` gave uPA surface inh inconclusive, Sfp inh 50µM*, TCR act -13% and ClpP mod -9%.
For O=c1oc2ccccc2nc1/C=C(O)/C=C\c1ccccc1 the results were uPA surface inh -15%, Sfp inh -18%, TCR act 0% and ClpP mod 1%.
`CC(C)(C)c1cc[n+](-c2[nH]c(=O)sc2/C=N/NC([S-])=Nc2ccccc2)cc1` gave uPA surface inh -1%, Sfp inh 35µM* and TCR act -2%.
Cc1cccc(-c2c3c(=O)n(C)c(=O)n(C)c3cn2-c2ccccc2O)c1 was read as uPA surface inh -6%, Sfp inh 50µM*, TCR act -11% and ClpP mod inconclusive.
COC(=O)Cc1sc(-c2ccccn2)nc1-c1ccccc1 was read as uPA surface inh 7%, Sfp inh 22µM*, TCR act -5% and ClpP mod 5%.
`CSc1nc(C)cc(Nc2cccc(C(=O)O)c2)n1` gave ClpP mod -1%.
Screening CCC(Oc1ccccc1F)C(=O)Nc1c(C(=O)c2ccccc2)oc2ccccc12 (centres undefined) returned ClpP mod 5%.
Cc1ccccc1NC(=S)C1=C(O)c2sccc2N(C)S1(=O)=O was read as uPA surface inh 0%, Sfp inh 56µM*, TCR act 3% and ClpP mod -1%.
CC(NC(=O)C1CC1)C(c1cccs1)N1CCN(c2ccccc2)CC1 (centres undefined) was read as uPA surface inh -15%, Sfp inh 5%, TCR act 2%[46.1 µM] and ClpP mod -1%.
Cc1nn(C)c2c1c(-c1ccccc1)cc(=O)n2CC(=O)NC(C)c1ccccc1 (centres undefined) was read as ClpP mod -17%.
For O=C(Nc1ccc2nc(SCC(=O)N3CCc4ccccc43)sc2c1)c1ccccc1 the results were ClpP mod 8.9µM*.
`Nc1nc(=S)c2ncn(C3CCCC3)c2[nH]1` gave uPA surface inh -2%, Sfp inh 13µM* and TCR act 2%.
COc1c(O)cc2oc(-c3ccc(O)cc3)cc(=O)c2c1O was read as uPA surface inh inconclusive, Sfp inh -13%, TCR act -3% and ClpP mod 0%.
Screening CC(NC(=O)c1ccccc1NS(=O)(=O)c1ccc(CCC(=O)O)cc1)c1ccccc1 (centres undefined) returned uPA surface inh 24%, Sfp inh 9%, TCR act 0% and ClpP mod 28µM*.
c1ccc(CN2CCN(CCOCCOc3cccc4ccccc34)CC2)cc1 was read as uPA surface inh 14%, Sfp inh 50µM* and TCR act -5%.
CN1CCO/C1=C(\C(Cl)=C(Cl)Cl)[N+](=O)[O-] was read as uPA surface inh 5%, Sfp inh -3% and TCR act 2%.
`CCN(CC)S(=O)(=O)c1ccc2[nH]cc(C(=O)NCCCN3CCCCC3C)c(=O)c2c1` (centres undefined) gave uPA surface inh 6%, Sfp inh 13%, TCR act 0% and ClpP mod 22µM*.
Screening CCCC(=O)Nc1ccc2c(c1)C(=O)N(CCC(=O)O)C2=O returned Sfp inh 20% and ClpP mod 28µM*.
`CCCOc1ccc(C2C(=O)N(C3CCC(C)CC3)CC(=O)N2CCc2ccccc2)cc1OC` (centres undefined) gave ClpP mod -2%.
CN1C(=O)c2oc3ccc(Br)cc3c(=O)c2C1c1ccncc1 (centres undefined) was read as Sfp inh 40µM*.
`COc1ccc2[nH]c(=O)c(CN(C(=O)NC3CCCCC3)C3CCCCC3)cc2c1` gave uPA surface inh -1%, Sfp inh -6%, TCR act -8% and ClpP mod inconclusive.
CC(=O)c1ccc(OCCCC(=O)Nc2ccc(S(=O)(=O)N3CCOCC3)cc2)cc1 was read as uPA surface inh -8%, TCR act -2% and ClpP mod 1%.
`C#CCOCCOCCOCCNc1nc(N2CCN(C(=O)[C@H](CCC(=O)O)n3cc(C(N)CO)nn3)CC2)nc(N2CCN(C(=O)[C@H](CCC(=O)O)n3cc(C(N)CO)nn3)CC2)n1` (some centres undefined) gave Sfp inh -24%.
For COCCNC(=O)c1ccc2c(c1)NC(=O)C(CS(=O)(=O)Cc1ccc(F)cc1Cl)N2 (centres undefined) the results were ClpP mod 16µM*.
Screening CCN(CC)c1cc(C)c2cc(NC(=O)CNC(C)=O)ccc2n1 returned uPA surface inh 3%, Sfp inh 20%, TCR act 0% and ClpP mod 16µM*.
`CCCCN=C1NN=C(c2ccc3c(c2)OCCO3)CS1` gave uPA surface inh -11%, Sfp inh 40µM* and TCR act 4%.
For CCOc1ccc(N2C(=O)CN(C)C2=S)cc1 the results were uPA surface inh 3%, Sfp inh -3%, TCR act 1%[46.1 µM] and ClpP mod 1%.
Screening COC(=O)c1sc2nc3c(c(-c4cccs4)c2c1N)CCCC3 returned uPA surface inh 1%, Sfp inh 79µM*, TCR act 1%[46.1 µM] and ClpP mod -2%.
`CN(C)C(=O)CN1C(=O)NC2(CCc3ccccc32)C1=O` (centres undefined) gave uPA surface inh 6%, Sfp inh 12%, TCR act 0% and ClpP mod -15%.
O=C(O)C1Cc2[nH]cnc2C(c2ccccc2O)N1 (centres undefined) was read as uPA surface inh 2%, Sfp inh 79µM*, TCR act 3%[46.1 µM] and ClpP mod 28µM*.
Screening Cc1cn2c(=O)cc(COc3ccc(NC(=O)COc4ccccc4)cc3)nc2s1 returned ClpP mod -3%.
For Cc1ccc(CN(C)C(=O)c2cc(COc3ccc(F)cc3Cl)on2)o1 the results were uPA surface inh 2%, Sfp inh 35µM* and TCR act -8%.
Screening O=C(O)C1CSC(c2ccc3c(c2)OCO3)N1 (centres undefined) returned uPA surface inh 2%, Sfp inh 25µM* and TCR act -4%.
Screening CC1(C(=O)NS(=O)(=O)c2cccc(F)c2)CCN1C(=O)CCc1ccccc1 (centres undefined) returned ClpP mod 1%.
`FC(F)(F)c1cc(-c2ccco2)nc(-n2nc(C(F)(F)F)cc2C2CC2)n1` gave Sfp inh 14%, TCR act 14% and ClpP mod 28µM*.
